Compound activity (PubChem)
Sampled rows, rich in hits. Any-hit rate of the full collection: about 4.6%.
NLRP3 yeast inh: blocks the NALP3 inflammasome reconstituted in yeast; Yeast reconstituted NLRP3/ASC/caspase-1, beta-gal luminescence, 24 h; inhibition, % at 10 µM; 330,000 tested, 0.39% active;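 active = inhibition of 50% or more; inactive = inhibition below 50%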
TIM10 inh: inhibits growth of TIM10 yeast strain. inhibition, % at 10 µM. 330,000 tested, 1.4% active. S. cerevisiae TIM10 strain growth, BacTiter-Glo luminescence, 24 h;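 active = inhibition of 40% or more at the single tested concentration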;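 note: wild-type TIM10 isogenic control strain grown at permissive 25 °C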
tim23-1 inh: tim23-1 yeast growth inhibition | S. cerevisiae tim23-1 growth, BacTiter-Glo luminescence, 24 h | inhibition, % at 20 µM | 330,000 tested, 1.3% active | AID 463212;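 active = growth inhibition of the mutant yeast at or above 50%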;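 note: temperature-sensitive mutant grown at 25 °C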
PfHsp90 set2: growth inhibition of yeast expressing Plasmodium Hsp90; S. cerevisiae expressing PfHsp90, BacTiter-Glo ATP, 48 h; yeast lacking PDR1 and PDR3 efflux regulators; AID 504621; 310,000 tested, 0.32% active; inhibition, % at 9.4 µM;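 active = every replicate shows inhibition above about 80%, whatever the replicate mean, limit read from the data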
tim10-1 inh: growth inhibitors of tim10-1 mutant yeast. S. cerevisiae tim10-1 ts strain growth, BacTiter-Glo, 24 h. inhibition, % at 20 µM. 330,000 tested, 2.2% active;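 active = inhibition of at least 40%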;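 note: mutant grown at 25 °C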
SKKanGAS inh: blocks kanamycin growth of S. pyogenes SKKanGAS strain. BacTiter-Glo, 6 h. inhibition, % at 7.5 µM. 300,000 tested, 1.3% active;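 active = mean replicate score, as percent of positive control median, at least 50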;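 note: strain carries kanamycin resistance gene driven by streptokinase promoter and grows in 40 µg/ml kanamycin; loss of luminescence reflects streptokinase promoter inhibition or plain growth inhibition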
tim10-1 conf: tim10-1 yeast growth inhibition, confirmed. 7,400 tested, 56% active. inhibition, % at 20 µM. S. cerevisiae tim10-1 ts strain growth, BacTiter-Glo, 24 h. shares compounds with tim10-1 inh;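 active = inhibition of yeast growth at or above a set limit in either of two repeat tests at 20 µM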;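 note: tim10-1 mutant grown at permissive 25 °C to find synthetic lethal compounds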
Numbers stand for hits; i = inactive; ? = inconclusive; nt = no result given.

SMILES | NLRP3 yeast inh | TIM10 inh | tim23-1 inh | PfHsp90 set2 | tim10-1 inh | SKKanGAS inh | tim10-1 conf
COc1ccc2[nH]c(=O)c(CN(CC3CCCO3)S(=O)(=O)c3ccccc3F)cc2c1 (configuration not stated) | i | i | i | i | i | i | nt
Cc1cccc(C2=NNC(=O)C(c3ccc(Cl)cc3)C2)c1 (configuration not stated) | i | i | i | i | 59.8 | i | 44.5
CCCn1c(=O)c(C(=O)OCC)c(O)c2cc(Br)ccc21 | i | i | i | i | i | i | nt
CCCCn1cnc2c(c(-c3ccccc3)c(-c3ccccc3)n2Cc2ccco2)c1=N | i | i | i | nt | i | i | nt
COc1cc(C2C3=C(COC3=O)Oc3cc4c(cc32)OCO4)cc(OC)c1O (configuration not stated) | nt | nt | nt | i | nt | nt | nt
CC(C)C(=O)Nc1ccc(C(=O)NNC(=S)NC(=O)c2cccs2)cc1 | i | i | i | i | i | ? | nt
O=[N+]([O-])c1cc(Cl)ccc1N1CCN(c2ccccc2O)CC1 | i | i | i | i | 59 | i | 53
COc1ccc(/C=C/C(=O)CC(O)(c2ccccc2)C(F)(F)F)cc1 (configuration not stated) | i | i | i | nt | 47 | i | 36
COC(=O)CSc1nnc(Cc2ccccc2)n1-c1ccc(C)cc1 | i | i | i | i | 41.0 | i | i
O=C(C1CCN(c2ncnc3c2nc2n3CCCCC2)CC1)N1CCN(c2ccc(F)cc2)CC1 | i | i | i | i | 43.7 | i | i
Cc1ccc([N+](=O)[O-])cc1NC(=S)NC(=O)CC(C)(C)C | i | i | i | i | 43 | i | i
CCC(C)Nc1ncnc2c1cnn2Cc1ccc(Cl)cc1 (configuration not stated) | i | i | i | i | 42.5 | i | i
COC(=O)C1=C(C(=O)OC)[C@@H]2N(Cc3ccccc3)c3ccccc3[C@@]23C[C@@H](C(=O)OC)N(C(=O)c2cccs2)C3=N1 | i | i | i | i | 42.4 | i | i
CC(=O)c1cccc(NC(=O)C2CCCCC2)c1 | i | i | i | i | i | i | nt
COc1cc(C(=O)NC(=S)Nc2ccc(Cl)cn2)cc(OC)c1OC | i | i | i | i | 41.7 | i | i
CC(C)c1cc(C(C)C)c(S(=O)(=O)NNC(=O)c2ccncc2)c(C(C)C)c1 | i | i | i | i | 50 | i | i
Cc1cc(C)n(-c2nc(NCCCO)c3c4c(sc3n2)CCCC4)n1 | i | i | i | nt | 50 | 55 | i
CCC(C)(C)C(=O)Nc1ncc(S(=O)(=O)c2ccc([N+](=O)[O-])cc2)s1 | i | i | i | i | 42 | i | i
Cc1ccc(C)c(NC(=O)COC(=O)c2ccc3c(c2)OCCO3)c1 | i | i | i | nt | i | nt | nt
N/C(=N\S(=O)(=O)c1cc(C(F)(F)F)cc(C(F)(F)F)c1)c1ccc(Cl)cc1 | i | i | i | i | 45.8 | i | 42.6
COc1ccc(/C(N)=N/OC(=O)Cc2ccccc2OC)cc1 | i | i | i | i | 49 | i | 32
CC1CC(C)(C)CC2(C1)NC(=O)N(CC(=O)Nc1cc(C(F)(F)F)ccc1N1CCCCC1)C2=O (configuration not stated) | nt | nt | nt | i | nt | nt | nt
COc1ccc([C@H]2CC(=O)C=C(c3ccc4c(c3)sc3ccccc34)C2)cc1 | i | i | i | i | i | nt | nt
O=C(COC(=O)COc1ccc(Cl)cc1)NCCCc1ccccc1 | i | i | i | i | i | nt | nt
Cc1cc(C)n(CC(O)COc2ccccc2Br)n1 (configuration not stated) | i | i | i | i | i | i | nt
SMILES | NLRP3 yeast inh | TIM10 inh | tim23-1 inh | PfHsp90 set2 | tim10-1 inh | SKKanGAS inh | tim10-1 conf
COc1ccccc1-c1cc(C(=O)N2CCN(c3ccccc3OC)CC2)no1 | i | i | i | i | 48.4 | i | 32.5
COc1ccc(OC)c(-c2nn(-c3ccccc3)cc2C(=O)NCC(c2cccs2)N2CCOCC2)c1 (configuration not stated) | i | i | i | i | i | i | nt
CCOC(=O)C(=O)C1=C(N2CCOCC2)/C(=C\c2cccc([N+](=O)[O-])c2)CC1 | i | i | i | i | 40.9 | i | i
Cc1nn(-c2ccccc2)c(N2CCCC2)c1/C=N/NC(=S)Nc1cc(C(F)(F)F)ccc1Cl | i | i | i | i | i | i | nt
O=C(NCC1CCCO1)c1ccc2c(c1)N(Cc1ccccc1)CCS2 (configuration not stated) | i | i | i | i | 41 | i | i
COc1cccc(-n2nnnc2SCC(=O)NC2CCCCC2)c1 | i | i | i | i | i | i | nt
Cc1ccc(Sc2nnc(Cc3ccccc3)c3ccccc23)cc1 | i | i | i | nt | 40.7 | i | i
O=C(COC(=O)/C(=C/c1cccs1)c1cccs1)NC(c1ccccc1)c1ccccc1 | i | i | i | i | i | i | nt
Cc1ccc(C(=O)Nc2ccc(S(=O)(=O)N3CCOCC3)cc2)cc1C | i | i | i | i | 40.6 | i | i
